Measurements published in the supplement of paper PMC10849652.
Targets with a hit are over-represented here; the source holds about 8,800 in all. About 0.5% of all pairs of compound and target were hits. Unmarked numbers belong to inactive results.

Tests used:
Assay in all cases: log2 fold change, soluble protein after heating vs DMSO (PISA); higher = thermal stabilisation; K562 lysate, 10 uM; active = over 0.2 and 3.5 SD of the protein, either way, in both replicates (recomputed)
nilotinib = compound: Cc1cn(-c2cc(NC(=O)c3ccc(C)c(Nc4nccc(-c5cccnc5)n4)c3)cc(C(F)(F)F)c2)cn1 [nilotinib]
Method in brief: (§1)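 Following dounce homogenisation of K562 pellets in PBS pH 7.4 with 1 mM MgCl2, crude extract at 1 mg/mL protein was incubated for 30 min with 10 μM compound. Aliquots were then heated for 3 min over 48°C-58°C and pooled, NP-40 was added to 0.5% at 4°C, and soluble protein was recovered as the supernatant at 21,000xg for 90 min. Channel-sum-equalised TMTpro 16plex LC-MS/MS quantified this protein. Each value, from duplicates, is a log-two fold change in thermal stability relative to solvent controls.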

[1] = compound: Cc1nc(Nc2n[nH]c3c2CN(C(=O)N[C@H](CN(C)C)c2ccccc2)C3(C)C)c2sccc2n1
Method in brief: as §1

dasatinib = compound: Cc1nc(Nc2ncc(C(=O)Nc3c(C)cccc3Cl)s2)cc(N2CCN(CCO)CC2)n1 [dasatinib]
Method in brief: as §1

[2] = compound: Cc1ncc(-c2ccnc(Nc3ccc(S(C)(=O)=O)cc3)n2)n1C(C)C
Method in brief: as §1

[3] = compound: Cn1cc(-c2ccc3c(c2)CCN3C(=O)Cc2cccc(C(F)(F)F)c2)c2c(N)ncnc21
Method in brief: as §1

quisinostat = compound: Cn1cc(CNCC2CCN(c3ncc(C(=O)NO)cn3)CC2)c2ccccc21 [quisinostat]
Method in brief: as §1

tipifarnib = compound: Cn1cncc1[C@@](N)(c1ccc(Cl)cc1)c1ccc2c(c1)c(-c1cccc(Cl)c1)cc(=O)n2C [tipifarnib]
Method in brief: as §1

[4] = compound: NC(=O)Nc1cc(-c2cccc(F)c2)sc1C(=O)N[C@H]1CCCNC1
Method in brief: as §1

[5] = compound: NC(=O)c1cnc(N[C@@H]2CCCC[C@@H]2N)nc1Nc1cccc(-n2nccn2)c1
Method in brief: as §1

[6] = compound: NC1(c2ccc(-c3nc4ccn5c(=O)[nH]nc5c4cc3-c3ccccc3)cc2)CCC1
Method in brief: as §1

Chain of UniProt Q9Y570 (Q9Y570 whole entry, looked up): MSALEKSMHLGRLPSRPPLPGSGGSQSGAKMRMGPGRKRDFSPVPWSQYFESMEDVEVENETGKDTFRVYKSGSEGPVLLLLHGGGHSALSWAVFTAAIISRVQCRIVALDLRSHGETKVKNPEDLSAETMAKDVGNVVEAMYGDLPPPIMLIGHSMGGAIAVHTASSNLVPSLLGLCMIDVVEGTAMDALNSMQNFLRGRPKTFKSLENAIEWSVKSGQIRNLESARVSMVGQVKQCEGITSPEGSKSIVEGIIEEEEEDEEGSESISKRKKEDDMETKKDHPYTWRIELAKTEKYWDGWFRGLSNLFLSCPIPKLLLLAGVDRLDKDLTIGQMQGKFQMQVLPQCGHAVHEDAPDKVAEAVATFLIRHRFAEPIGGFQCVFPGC
Chain of UniProt P48736 (P48736 whole entry, looked up): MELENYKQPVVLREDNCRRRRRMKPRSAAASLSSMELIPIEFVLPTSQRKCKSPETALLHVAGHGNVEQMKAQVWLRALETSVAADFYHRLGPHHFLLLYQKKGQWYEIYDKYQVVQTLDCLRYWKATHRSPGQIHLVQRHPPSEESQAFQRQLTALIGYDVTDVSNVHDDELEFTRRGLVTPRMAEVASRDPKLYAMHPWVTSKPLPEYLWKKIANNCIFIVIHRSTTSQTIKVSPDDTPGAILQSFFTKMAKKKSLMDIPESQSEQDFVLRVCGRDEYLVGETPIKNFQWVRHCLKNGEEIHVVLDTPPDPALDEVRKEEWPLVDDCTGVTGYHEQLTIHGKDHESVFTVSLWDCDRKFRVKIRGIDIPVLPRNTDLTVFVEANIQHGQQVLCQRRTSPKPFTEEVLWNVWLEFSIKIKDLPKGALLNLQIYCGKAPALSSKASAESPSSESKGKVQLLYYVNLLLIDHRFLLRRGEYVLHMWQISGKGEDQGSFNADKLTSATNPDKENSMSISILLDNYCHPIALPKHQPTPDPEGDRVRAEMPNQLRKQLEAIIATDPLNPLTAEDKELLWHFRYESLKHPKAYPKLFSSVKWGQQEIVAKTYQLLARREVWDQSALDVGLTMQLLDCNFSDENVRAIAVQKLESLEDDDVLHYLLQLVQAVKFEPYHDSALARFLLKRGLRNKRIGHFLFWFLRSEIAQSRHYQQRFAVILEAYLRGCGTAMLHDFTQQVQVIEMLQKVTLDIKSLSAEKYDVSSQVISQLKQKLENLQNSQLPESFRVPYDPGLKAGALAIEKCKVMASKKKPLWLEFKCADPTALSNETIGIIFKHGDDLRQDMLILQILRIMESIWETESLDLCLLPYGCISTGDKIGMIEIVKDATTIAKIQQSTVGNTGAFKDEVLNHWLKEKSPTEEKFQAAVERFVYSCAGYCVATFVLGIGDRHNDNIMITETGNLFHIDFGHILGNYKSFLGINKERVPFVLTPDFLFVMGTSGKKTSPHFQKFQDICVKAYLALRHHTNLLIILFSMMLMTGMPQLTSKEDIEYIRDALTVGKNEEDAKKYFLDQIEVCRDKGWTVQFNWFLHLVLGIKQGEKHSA
Chain of UniProt Q16378 (Q16378 whole entry, looked up): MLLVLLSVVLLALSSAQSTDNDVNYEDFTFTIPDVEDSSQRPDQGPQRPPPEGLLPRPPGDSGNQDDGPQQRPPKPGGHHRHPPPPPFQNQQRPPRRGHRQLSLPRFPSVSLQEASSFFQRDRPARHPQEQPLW
Chain of UniProt Q9BRQ0 (Q9BRQ0 whole entry, looked up): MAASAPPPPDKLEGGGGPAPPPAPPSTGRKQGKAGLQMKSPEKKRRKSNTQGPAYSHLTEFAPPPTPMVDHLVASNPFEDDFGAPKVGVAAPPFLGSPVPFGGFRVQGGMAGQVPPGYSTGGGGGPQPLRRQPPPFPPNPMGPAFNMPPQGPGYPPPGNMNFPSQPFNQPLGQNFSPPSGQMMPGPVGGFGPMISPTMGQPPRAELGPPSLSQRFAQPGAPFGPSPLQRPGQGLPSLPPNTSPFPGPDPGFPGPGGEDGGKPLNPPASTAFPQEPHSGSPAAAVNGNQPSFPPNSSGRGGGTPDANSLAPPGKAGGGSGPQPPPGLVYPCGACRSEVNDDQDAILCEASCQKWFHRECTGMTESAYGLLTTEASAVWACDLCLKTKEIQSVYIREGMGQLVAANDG
Chain of UniProt Q05397 (Q05397 whole entry, looked up): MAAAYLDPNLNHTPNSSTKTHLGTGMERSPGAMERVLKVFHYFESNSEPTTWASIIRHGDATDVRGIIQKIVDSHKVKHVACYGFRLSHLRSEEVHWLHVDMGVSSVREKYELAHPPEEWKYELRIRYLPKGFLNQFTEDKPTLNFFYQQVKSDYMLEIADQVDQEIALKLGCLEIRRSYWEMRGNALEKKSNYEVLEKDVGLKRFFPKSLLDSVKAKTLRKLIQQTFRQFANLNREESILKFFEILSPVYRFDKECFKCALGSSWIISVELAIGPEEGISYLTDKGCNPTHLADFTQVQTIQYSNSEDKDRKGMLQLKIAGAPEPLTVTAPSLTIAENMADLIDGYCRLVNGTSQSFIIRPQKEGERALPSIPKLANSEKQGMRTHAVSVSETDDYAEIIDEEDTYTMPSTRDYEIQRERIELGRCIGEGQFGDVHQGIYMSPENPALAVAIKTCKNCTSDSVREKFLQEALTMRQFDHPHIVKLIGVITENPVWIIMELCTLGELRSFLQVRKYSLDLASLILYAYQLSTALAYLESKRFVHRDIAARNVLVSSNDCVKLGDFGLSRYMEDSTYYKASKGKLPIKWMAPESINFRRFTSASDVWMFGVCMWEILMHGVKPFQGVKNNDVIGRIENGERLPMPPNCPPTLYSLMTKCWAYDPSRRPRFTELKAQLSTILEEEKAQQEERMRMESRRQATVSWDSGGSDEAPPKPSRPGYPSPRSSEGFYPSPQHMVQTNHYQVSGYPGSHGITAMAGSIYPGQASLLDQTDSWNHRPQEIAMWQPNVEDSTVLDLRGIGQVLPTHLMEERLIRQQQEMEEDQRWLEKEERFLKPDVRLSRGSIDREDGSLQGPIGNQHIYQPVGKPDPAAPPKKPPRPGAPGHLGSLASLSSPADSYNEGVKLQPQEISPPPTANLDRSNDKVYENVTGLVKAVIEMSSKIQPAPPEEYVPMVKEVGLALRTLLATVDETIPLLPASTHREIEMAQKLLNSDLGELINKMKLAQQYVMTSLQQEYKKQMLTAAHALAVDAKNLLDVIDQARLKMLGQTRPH
Chain of UniProt Q16877 (Q16877 whole entry, looked up): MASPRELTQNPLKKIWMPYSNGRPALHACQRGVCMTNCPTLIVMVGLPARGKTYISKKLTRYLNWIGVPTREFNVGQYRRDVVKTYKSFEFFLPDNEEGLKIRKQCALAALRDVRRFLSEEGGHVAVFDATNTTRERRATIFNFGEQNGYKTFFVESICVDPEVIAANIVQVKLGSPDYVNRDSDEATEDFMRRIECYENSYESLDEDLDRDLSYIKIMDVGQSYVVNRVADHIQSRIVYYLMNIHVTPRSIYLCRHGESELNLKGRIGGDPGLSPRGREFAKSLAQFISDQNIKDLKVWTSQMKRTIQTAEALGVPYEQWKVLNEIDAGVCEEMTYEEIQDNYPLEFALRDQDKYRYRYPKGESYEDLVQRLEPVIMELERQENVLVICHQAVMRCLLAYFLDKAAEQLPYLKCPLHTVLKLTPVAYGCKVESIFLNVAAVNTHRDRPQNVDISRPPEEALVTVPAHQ
Chain of UniProt P11309 (P11309 whole entry, looked up): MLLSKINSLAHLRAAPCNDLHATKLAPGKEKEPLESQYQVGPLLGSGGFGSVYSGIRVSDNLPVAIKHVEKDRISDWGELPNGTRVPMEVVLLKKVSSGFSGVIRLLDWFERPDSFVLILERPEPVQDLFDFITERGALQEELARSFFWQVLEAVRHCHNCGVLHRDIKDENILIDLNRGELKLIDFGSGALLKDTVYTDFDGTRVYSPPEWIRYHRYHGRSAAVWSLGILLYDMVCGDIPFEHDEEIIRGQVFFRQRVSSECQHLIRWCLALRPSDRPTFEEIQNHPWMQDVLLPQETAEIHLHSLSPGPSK
Chain of UniProt Q4G0T1 (Q4G0T1 whole entry, looked up): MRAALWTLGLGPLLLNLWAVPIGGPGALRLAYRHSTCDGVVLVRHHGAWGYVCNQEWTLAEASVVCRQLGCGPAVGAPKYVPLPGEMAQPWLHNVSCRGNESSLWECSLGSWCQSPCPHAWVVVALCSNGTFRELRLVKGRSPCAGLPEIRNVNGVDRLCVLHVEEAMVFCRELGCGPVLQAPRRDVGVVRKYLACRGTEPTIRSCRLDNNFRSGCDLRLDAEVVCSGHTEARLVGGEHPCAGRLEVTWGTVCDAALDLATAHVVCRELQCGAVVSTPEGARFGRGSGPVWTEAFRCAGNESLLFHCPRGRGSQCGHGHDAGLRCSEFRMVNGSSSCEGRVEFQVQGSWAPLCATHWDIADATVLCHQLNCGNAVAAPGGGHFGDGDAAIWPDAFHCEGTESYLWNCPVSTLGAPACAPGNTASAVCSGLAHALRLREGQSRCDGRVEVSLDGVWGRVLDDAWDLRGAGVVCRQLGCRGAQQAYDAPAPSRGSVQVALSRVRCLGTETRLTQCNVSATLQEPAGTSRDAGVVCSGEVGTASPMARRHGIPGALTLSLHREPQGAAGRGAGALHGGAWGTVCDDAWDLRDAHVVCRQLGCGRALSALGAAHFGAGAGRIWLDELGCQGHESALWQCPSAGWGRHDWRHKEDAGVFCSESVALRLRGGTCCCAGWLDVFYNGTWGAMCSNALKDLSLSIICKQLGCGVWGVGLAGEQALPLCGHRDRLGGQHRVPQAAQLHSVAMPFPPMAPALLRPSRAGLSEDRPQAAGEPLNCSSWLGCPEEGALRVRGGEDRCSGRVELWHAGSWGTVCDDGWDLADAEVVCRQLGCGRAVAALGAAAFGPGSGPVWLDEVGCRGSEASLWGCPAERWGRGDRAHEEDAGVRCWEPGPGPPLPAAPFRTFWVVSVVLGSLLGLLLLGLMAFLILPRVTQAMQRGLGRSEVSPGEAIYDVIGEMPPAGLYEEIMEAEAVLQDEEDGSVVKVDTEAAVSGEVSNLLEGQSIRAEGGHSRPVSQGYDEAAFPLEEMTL
Chain of UniProt P60673 (P60673 whole entry, looked up): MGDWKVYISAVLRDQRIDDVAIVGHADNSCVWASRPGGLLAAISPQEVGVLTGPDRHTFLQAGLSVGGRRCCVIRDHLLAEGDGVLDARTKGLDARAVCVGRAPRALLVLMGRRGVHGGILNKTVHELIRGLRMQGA

Target | log2 fold change (nilotinib) | log2 fold change [1] | log2 fold change (dasatinib) | log2 fold change [2] | log2 fold change [3] | log2 fold change (quisinostat) | log2 fold change (tipifarnib) | log2 fold change [4] | log2 fold change [5] | log2 fold change [6]
PDE2A (UniProt O00408) | 0.021 | -0.033 | 0.042 | -0.008 | 0.035 | 0.026 | 0.042 | 0.006 | 0.08 | -0.184
PFAS (UniProt O15067) | 0.015 | -0.023 | -0.031 | -0.017 | 0.008 | -0.037 | 0.01 | 0.01 | 0.005 | -0.009
PPME1 isoform 4 (UniProt Q9Y570) | 0.01 | -0.053 | -0.008 | -0.025 | -0.003 | 0.018 | 0.01 | -0.03 | -0.016 | 0.041
PPP4R2 (UniProt Q9NY27) | 0.012 | 0.018 | 0.029 | 0.005 | -0.028 | -0.009 | -0.042 | -0.011 | 0.009 | -0.01
PUF60 (UniProt Q9UHX1) | -0.006 | -0.002 | -0.025 | 0.011 | -0.017 | 0.073 | 0.016 | -0.017 | -0.001 | 0.021
PTK2B (UniProt Q14289) | 0.011 | 0.109 | 0.041 | 0.026 | 0.059 | -0.122 | -0.067 | 0.377 (active) | 0.072 | -0.04
PPCDC (UniProt Q96CD2) | -0.002 | -0.014 | -0.06 | -0.017 | -0.04 | -0.015 | 0.022 | 0.013 | 0 | 0.047
PIAS2 (UniProt O75928) | -0.019 | -0.005 | -0.097 | 0.068 | -0.026 | 0.061 | -0.086 | 0.004 |  | 0.025
PUF60 isoform 2 (UniProt Q9UHX1) | -0.011 | -0.027 |  | 0.05 |  | 0.013 | 0.023 | 0.017 | -0.016 | -0.184
PRKD3 (UniProt O94806) | 0.054 | -0.086 |  | -0.03 |  | -0.014 | 0.087 | -0.174 | 0.001 | 0.054
POLR2M (UniProt Q6EEV4) |  |  | 0.02 |  | -0.2 | 0.011 |  | 0.032 | -0.015 | 0.076
PTK2 isoform 2 (UniProt Q05397) |  |  | 0.014 |  | 0.102 |  |  |  | 0.034 | -0.168
NA (UniProt Q4G0T1) |  |  | 0.054 |  | 0.095 | 0.034 |  | 0.054 |  | 0.062
PPP1R14C (UniProt Q8TAE6) | 0.075 | -0.003 | 0.105 | -0.043 | -0.173 |  | 0.073 |  | -0.184 | 
POLR2F (UniProt U3KPV3) |  |  | -0.024 |  | 0.038 |  |  |  |  | 
PRR4 (UniProt Q16378) | 0.047 | -0.145 |  | -0.027 |  |  | 0.05 |  | 0.032 | 0.012
PPME1 (UniProt Q9Y570) |  |  | 0.032 |  | -0.08 |  |  |  | 0.048 | 0.027
PFKFB4 (UniProt Q16877) |  |  | 0.009 |  | -0.045 | 0.059 |  | -0.024 | 0.015 | 0.013
PPT2, A0A140T9Y1 | -0.054 | 0.086 |  | 0.089 |  |  | 0.1 |  |  | 
PIK3CD (UniProt O00329) | 0.059 | 0.006 |  | 0.122 | 0.151 | -0.091 | -0.053 | 0.02 | 0.001 | 0.127
PPP2CA (UniProt E7ESG8) | 0.025 | -0.108 |  | -0.232 |  |  | 0.356 |  |  | 
PPM1H (UniProt Q9ULR3) |  |  | 0 |  | 0.001 | -0.036 |  | -0.041 | 0 | -0.07

Target | log2 fold change (nilotinib) | log2 fold change [1] | log2 fold change (dasatinib) | log2 fold change [2] | log2 fold change [3] | log2 fold change (quisinostat) | log2 fold change (tipifarnib) | log2 fold change [4] | log2 fold change [5] | log2 fold change [6]
PMS1 (UniProt P54277) | -0.022 | 0 | -0.011 | -0.001 | 0.017 | -0.086 | 0.058 | 0.041 |  | -0.029
PPP2R5B (UniProt Q15173) |  |  | 0.018 |  | 0.021 | 0.058 |  | -0.025 | 0.011 | -0.015
PNPLA4 (UniProt P41247) |  |  | 0.099 |  | 0.194 | 0.048 |  | 0.037 |  | 
PFN3 (UniProt P60673) | -0.104 | 0.001 |  | 0.033 |  | -0.349 | -0.083 | -0.044 | -0.087 | 
PDE4DIP (UniProt E9PS60) | -0.074 | 0.052 | -0.158 | -0.045 | -0.073 | -0.256 | 0.081 | -0.205 |  | -0.025
PFN1 (UniProt I3L3D5) | -0.009 | -0.088 |  | 0.108 |  |  | 0.006 |  | 0.04 | 
POM121C (UniProt A8CG34) |  |  |  |  |  |  |  |  | 0.022 | -0.09
PHGDH, A0A286YFE1 |  |  | 0.086 |  | 0.258 |  |  |  | -0.29 | 
PHOSPHO2 (UniProt C9JD35) |  |  |  |  |  | 0.073 |  | -0.102 |  | 
PRKDC (UniProt P78527) | -0.015 | -0.01 |  | 0.188 | 0.038 | -0.093 | -0.011 | 0.004 | 0.123 | -0.073
PIK3CG (UniProt P48736) | 0.004 | -0.022 |  | 0.079 | 0.097 | -0.139 | 0.003 | 0.013 |  | -0.017
PYGO2 (UniProt Q9BRQ0) | 0.01 | 0.044 | -0.028 | 0.063 | 0.004 | 0.016 | -0.02 | -0.015 |  | 0.029
PIM1 isoform 2 (UniProt P11309) | 0.059 | -0.025 | -0.033 | 0.063 | 0.112 | -0.085 | 0.061 | 0.038 |  | -0.146
PICALM (UniProt H0YCY1) |  |  |  |  |  |  |  |  |  | 0.013
PREP (UniProt H0Y5Y0) |  |  |  |  |  |  |  |  | -0.087 | 
PPP2R3C (UniProt Q969Q6) | -0.139 | 0.057 | -0.061 | -0.13 | -0.009 |  | 0.057 |  | 0.038 | 0.062
PPIC (UniProt P45877) | -0.112 | 0.069 | 0.037 | -0.02 | -0.036 | -0.063 | 0.145 | 0.206 |  | -0.045
PPP1R12B isoform 6 (UniProt O60237) |  |  | -0.065 |  | 0.134 | -0.531 (active) |  | 0.006 | 0.05 | -0.075
PCBP2 (UniProt F8W0G4) | 0.034 | -0.092 | -0.138 | -0.154 | 0 |  | -0.298 |  |  | 0.053
PHF14 (UniProt O94880) | -0.127 | -0.203 | -0.1 | 0.082 | 0.085 |  | 0.073 |  | -0.077 | 
PCLAF (UniProt Q15004) | -0.115 | 0.081 | 0.001 | 0.02 | -0.087 | -0.044 | 0.018 | -0.018 |  | 0.094
